Bioassay records from PubChem.
Compounds with a hit are over-represented: about 9% of the library has one in this group of screens.
Lamin A splicing = modulators of lamin A splicing | HeLa LMNA splicing GFP/RFP minigene ratio, 48 h | Potency, µM (series often up to 46.1 µM), hits mostly inhibitors | 200,000 compounds, 0.01% hits; active = well fitted inhibition curve with a large enough effect in the signal ratio, with a control signal flat, not every such curve was filed as active; inconclusive = small, poorly fitted or top-dose-only effect, or effect the other way, or a change in a side signal; the % refers to the signal ratio
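S3 HeLa cells stably expressing lamin A-EGFP splicing minigene plus DsRed2, 600 cells/well, 48 h compound exposure at 37C. Laser-scanning cytometry; analysed as GFP (500-530 nm)/RFP (575-640 nm) total intensity ratio; 0.5% DMSO vehicle.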
HTT cytoprotect = protects HTT-Q103 PC12 cells, measured by ATP | AID 1471 | PC12 HTT-Q103 induced, cytoprotection, ATP luminescence, 40 h | Potency, µM (doses to about 56.4 µM), usual class: activators | 230,000 compounds, 0.14% hits; note: nearly all actives have a fitted effect of over 45% in size
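Quantitative HTS on tebufenozide-induced (100 nM) PC12 cells expressing HTTQ103 exon 1–GFP; compounds tested as a concentration series; survival measured via cellular ATP.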
HTT aggregate = inhibitors of mutant huntingtin aggregate formation in PC12 cells; AID 1688; PC12 HttQ103-GFP aggregates, Acumen cytometry, 40 h; Potency, µM (series often up to 46.1 µM), usual class: inhibitors; 220,000 compounds, 1.1% hits; note: nearly all actives have a fitted effect of over 60% in size
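Read-out: GFP aggregate count by laser scanning cytometer (488 nm excitation, 500-530 nm emission, 1–25 µm objects >6 SD above background). Cells: PC12, inducible HTTex1-Q103-GFP, 100 nM tebufenozide; compounds titrated.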
HPGD inh = inhibitors of human 15-hydroxyprostaglandin dehydrogenase (HPGD); Potency, µM, usual class: inhibitors; 150,000 compounds, 4.3% hits; P15428; purified HPGD, NADH fluorescence kinetic, PGE2 substrate; active = well fitted inhibition curve with a large enough effect, not every such curve was filed as active; inconclusive = small, poorly fitted or top-dose-only effect, or another doubt; inactive = no such curve, though single readings can be large or run the other way
Target sequence (P15428 whole entry, looked up): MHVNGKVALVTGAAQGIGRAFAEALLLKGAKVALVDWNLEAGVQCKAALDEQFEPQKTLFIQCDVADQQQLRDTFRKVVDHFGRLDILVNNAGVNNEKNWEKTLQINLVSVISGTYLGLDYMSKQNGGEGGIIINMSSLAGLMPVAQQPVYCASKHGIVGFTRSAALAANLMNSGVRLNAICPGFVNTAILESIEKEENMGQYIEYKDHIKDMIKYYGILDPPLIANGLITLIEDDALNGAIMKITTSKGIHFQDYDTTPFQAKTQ
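NADH formation kinetics: reaction with 30 uM PGE2 and 1 mM NAD+ (final), 20 nM enzyme, Tris-HCl pH 8 with Tween 20, after 15 min compound preincubation at room temperature. Fluorescence change, last versus first of five reads.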
ALDH1A1 block = inhibitors of human aldehyde dehydrogenase 1A1; P00352; Purified ALDH1A1, NADH fluorescence, propionaldehyde substrate; Potency, µM (doses to about 75.3 µM), most hits filed as inhibitors; 220,000 compounds, 7.3% hits; AID 1030; active = well fitted inhibition curve with a large enough effect, not every such curve was filed as active; inconclusive = small, poorly fitted or top-dose-only effect, or another doubt; inactive = no such curve, though single readings can be large or run the other way
Target sequence (P00352 whole entry, looked up): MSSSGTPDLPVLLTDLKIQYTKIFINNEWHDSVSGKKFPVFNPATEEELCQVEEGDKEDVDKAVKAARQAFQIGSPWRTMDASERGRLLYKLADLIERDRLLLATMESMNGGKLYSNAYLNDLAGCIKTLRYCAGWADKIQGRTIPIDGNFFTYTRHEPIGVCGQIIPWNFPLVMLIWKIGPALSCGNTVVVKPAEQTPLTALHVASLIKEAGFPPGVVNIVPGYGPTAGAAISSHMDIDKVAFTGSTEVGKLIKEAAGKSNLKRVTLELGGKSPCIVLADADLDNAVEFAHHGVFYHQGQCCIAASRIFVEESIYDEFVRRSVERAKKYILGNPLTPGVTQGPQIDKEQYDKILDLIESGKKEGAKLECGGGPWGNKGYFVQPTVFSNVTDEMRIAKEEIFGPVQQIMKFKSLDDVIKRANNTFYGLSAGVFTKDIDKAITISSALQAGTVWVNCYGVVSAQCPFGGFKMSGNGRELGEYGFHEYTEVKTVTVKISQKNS
KinaseGlo FLuc = blocks Kinase-Glo luciferase, a counter-screen artifact; Q27757; Kinase-Glo luciferase, ATP luminescence, 8 min; Potency, µM (doses to about 38.3 µM), hits mostly inhibitors; 200,000 compounds, 0.28% hits; note: nearly all actives have a fitted effect of over 60% in size
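Light output from Kinase-Glo luciferase with luciferin and 10 uM ATP in 50 mM imidazole pH 7.2, KCl, MgCl2, Tween 20, BSA; compound pin-delivered, 8-min ambient incubation, then luminescence read.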
Of the large screens only hits and unclear results are named; the others gave an inactive call. Unless noted, calls come from the whole dose curve; as a rule, active = well fitted curve in the direction sought with a large enough effect; inconclusive = small, poorly fitted or top-dose-only effect, or another doubt; inactive = no such curve, though single readings can be large; an effect the other way counts as inactive or inconclusive.

COCc1cc(C)nc(SCC[N+](C)(C)CC(=O)Nc2cccc(C(F)(F)F)c2)c1C#N	HTT aggregate inconclusive, ALDH1A1 block 11µM (no result: Lamin A splicing, HPGD inh)
COCCNC(=O)C(=O)NNC(=O)COc1ccc(OC)cc1	none (no result: HPGD inh)
O=C(CCc1ccccc1)NN1C(=O)C2C3C=CC(O3)C2C1=O (configuration not stated)	none (no result: Lamin A splicing, HPGD inh)
COc1ccc(CCN2CC(C#N)=C3c4cc(OC)c(OC)cc4CCN3C2)cc1OC	HTT aggregate inconclusive, HPGD inh 7.1µM, ALDH1A1 block inconclusive
CCNC(=S)N=Nc1c(O)[nH]c2ccc([N+](=O)[O-])cc12	none (no result: HPGD inh)
COC(=O)c1c(NC(=O)CN2CCC3(O)CCCCC3C2c2ccccc2OC)sc(C)c1C (configuration not stated)	Lamin A splicing inconclusive, HPGD inh inconclusive, ALDH1A1 block inconclusive
Cc1cc(C(=O)NNC(=S)NCc2ccco2)n(C)n1	ALDH1A1 block inconclusive
Cc1ccc(-c2noc(CCC(=O)NC3CCCc4ccccc43)n2)cc1 (configuration not stated)	Lamin A splicing inconclusive, HTT aggregate 3.2µM, ALDH1A1 block inconclusive (no result: HTT cytoprotect)
Clc1ccc2[nH]c3c(N4CCC5(CC4)OCCO5)ncnc3c2c1	Lamin A splicing inconclusive, HTT aggregate 8.9µM, HPGD inh inconclusive, ALDH1A1 block inconclusive
COC(=O)c1ccccc1Sc1c(/C=N/OC(=O)c2ccccc2)c(C(F)(F)F)nn1C	Lamin A splicing inconclusive, HTT aggregate inconclusive
[O-]/C(=C(\C(=S)Nc1cccc2ccccc12)[n+]1ccccc1)c1cccs1	ALDH1A1 block inconclusive (no result: HPGD inh)
Cc1ncoc1C(=O)N1CCCC(C(=O)c2cccc(C(F)(F)F)c2)C1 (configuration not stated)	Lamin A splicing inconclusive (no result: HPGD inh)
CC1CCN(c2c(NCc3ccc(C(=O)N4CCN(C5CCCCC5)CC4)cc3)c(=O)c2=O)CC1	HPGD inh inconclusive (no result: HTT cytoprotect)
CCC(C)C1C(C#N)=C(N)OC2=C1C(=O)CC(C)(C)C2 (configuration not stated)	ALDH1A1 block 11µM
O=C(CN1C(=O)C2(OCCO2)c2ccccc21)c1ccc(Br)cc1	Lamin A splicing inconclusive, ALDH1A1 block 14µM (no result: HPGD inh, KinaseGlo FLuc)
c1ccc(CNc2nc3ccccc3[nH]2)cc1	none
O=C1C2C3C=CC(C4CC34)C2C(=O)N1/N=C/c1ccc(-c2ccc(F)cc2[N+](=O)[O-])o1 (configuration not stated)	HTT aggregate inconclusive, HPGD inh 20µM, ALDH1A1 block inconclusive
N/C(=N\OC(=O)/C=C/c1ccccc1)c1ccccn1	KinaseGlo FLuc 11µM (no result: HPGD inh)
CCOC(=O)N1CCN(C(=O)CSc2ccccc2)CC1	HPGD inh 10µM, ALDH1A1 block inconclusive
Cc1occc1C(=O)NNC(=O)COc1ccc(Br)cc1Br	none (no result: HTT cytoprotect)
CCCCN(C)CCNC(=O)Cn1ncc2c3ccccc3n(CCC)c2c1=O	none (no result: HTT cytoprotect, HTT aggregate, HPGD inh, ALDH1A1 block, KinaseGlo FLuc)
CCCSc1nnc(Sc2nnnn2-c2ccccc2)s1	Lamin A splicing inconclusive, HTT aggregate 22µM, ALDH1A1 block 11µM
COc1ccc(-n2nnnc2SCC(=O)Nc2ccc3c(c2)OCCO3)c(OC)c1	Lamin A splicing inconclusive, ALDH1A1 block 7.08µM
COc1cc(N=C2C(=O)N3CCCc4cccc2c43)cc(OC)c1	ALDH1A1 block 0.63µM
CCOC(=O)c1ccccc1NC(=O)CSc1nnnn1C1CCCCC1	Lamin A splicing inconclusive, ALDH1A1 block 3.5µM (no result: HPGD inh, KinaseGlo FLuc)
COc1ccc(C(c2c(C)[nH]n(C(N)=S)c2=O)C(C#N)C#N)cc1 (configuration not stated)	HPGD inh 32µM, ALDH1A1 block 13µM
Cc1ccccc1NC(=O)CSc1nnnn1C	none
CC1(C)C(O)C=C[C@@]2(C)C1CC(=O)O[C@@]1(C)C3=CC(=O)OC(c4ccoc4)[C@]3(C)CCC21 (some centres not stated)	ALDH1A1 block 22µM (no result: Lamin A splicing, HTT cytoprotect, HTT aggregate)
CCc1nnc(NC(=O)Cn2c(=O)oc3ccccc32)s1	none
CN(C)C(CNC(=O)C1CCCN(C(=O)c2ccc(Cl)cc2)C1)c1ccco1 (configuration not stated)	none
Fc1cccc(-c2cc3nc4c(c(N5CCOCC5)n3n2)CCCC4)c1	Lamin A splicing inconclusive, HPGD inh inconclusive, ALDH1A1 block inconclusive
O=C(NO)c1ccc(OC(F)F)cc1	none
CCOC(=O)c1c(N)sc(C(=O)Nc2ccc3c(c2)OCO3)c1C	HPGD inh inconclusive, ALDH1A1 block inconclusive, KinaseGlo FLuc 4.5µM
Cc1cc(/C=N\NC(=O)CC(=O)NC2CCCCC2)c(C)n1-c1ccc(Cl)cc1	ALDH1A1 block inconclusive
O=C(Cn1c(-c2cccs2)cc2cc(F)ccc21)NCCCN1CCN(c2ccc(F)cc2)CC1	none (no result: HTT cytoprotect, HTT aggregate, HPGD inh, ALDH1A1 block, KinaseGlo FLuc)
O=C(COC(=O)c1cccs1)NCc1ccccc1	HPGD inh inconclusive
Cc1ccc(/C=N/N(Cc2ccccc2)c2ccccc2)o1	Lamin A splicing inconclusive, ALDH1A1 block 20µM (no result: HPGD inh)
O=S(=O)(Nc1cccc(Cl)c1)c1ccc2oc(=S)[nH]c2c1	ALDH1A1 block 1µM (no result: Lamin A splicing, HPGD inh)
O=C1C(Cl)=C(NC2CCCCC2)C(=O)N1Cc1ccccc1	HTT aggregate inconclusive (no result: HPGD inh)
Cc1ccccc1Nc1nc(N)nc(CSc2nnnn2C)n1	none (no result: HPGD inh)
CCn1c(COc2ccc(C)cc2)nnc1SCC(=O)C(C)(C)C	Lamin A splicing inconclusive
CCOCCCNC(=S)Nc1ccc2nc3n(c(=O)c2c1)CCCCC3	none (no result: HPGD inh)
CCn1c(C)nc2cc(S(=O)(=O)N3CCCC3)ccc21	Lamin A splicing inconclusive
O=S1(=O)CC=C(CSC(=S)NC2CCS(=O)(=O)C2)C1 (configuration not stated)	ALDH1A1 block 19µM (no result: HTT cytoprotect, HTT aggregate, HPGD inh)
CCN1C(=O)C(O)(CC(=O)c2cccc(-n3cccc3)c2)c2ccccc21 (configuration not stated)	ALDH1A1 block 4.5µM (no result: HPGD inh)
NC(=O)NOCc1c(F)cccc1Cl	none (no result: Lamin A splicing, HPGD inh, KinaseGlo FLuc)
CN(CCc1ccccn1)C1CC(=O)N(c2ccc(Cl)cc2)C1=O (configuration not stated)	ALDH1A1 block 25µM
COc1ccccc1-c1nnc(SCC(=O)Nc2c(Cl)cccc2Cl)o1	Lamin A splicing inconclusive, ALDH1A1 block 22µM
CC(=O)Oc1ccc2c(=O)c(N3C(=O)c4ccccc4C3=O)c(C)oc2c1	HPGD inh 25µM
Cn1nc(-c2ccc(OCC(=O)Nc3ccccc3)cc2)c2ccccc2c1=O	Lamin A splicing inconclusive, HPGD inh 28µM
CCOc1ccc(N2C(=O)C(Cl)=C(Nc3ccccc3O)C2=O)cc1	HPGD inh 25µM, ALDH1A1 block 14µM
COc1cccc(C2=NOC(C(=O)Nc3c(C)n(C)n(-c4ccccc4)c3=O)C2)c1 (configuration not stated)	none (no result: Lamin A splicing, HPGD inh, ALDH1A1 block, KinaseGlo FLuc)
COc1ccc(NC(=S)Nn2cnnc2)cc1OC	ALDH1A1 block 4µM (no result: HPGD inh)
Cc1cc([N+](=O)[O-])c(C)c(Br)c1C	none (no result: Lamin A splicing, HTT aggregate)
CCOC(=O)c1c(-c2ccccc2)csc1NC(=O)CCN1CCOCC1	Lamin A splicing inconclusive, ALDH1A1 block 28µM
Cn1cc(SCC(=O)N2CCOCC2)c2ccccc21	none
CCN1C(=O)C(C(=O)c2ccccc2)SC1=S (configuration not stated)	ALDH1A1 block 7.51µM (no result: HPGD inh)
CCOc1ccc(N2C(=O)Nc3ccccc3C2(O)C(=O)NCc2ccc(F)cc2)cc1 (configuration not stated)	none (no result: HPGD inh)
COC(=O)NC(NC(=S)Nc1ccccc1OC)C(Cl)(Cl)Cl (configuration not stated)	ALDH1A1 block 3.2µM (no result: HPGD inh, KinaseGlo FLuc)
O=C(ONC1=NCCCCC1)c1c(F)cccc1F	Lamin A splicing inconclusive, HTT cytoprotect 0.794µM
CCC(C)[C@@H](NC(=O)OC(C)(C)C)c1nnc(S(=O)(=O)Cc2cccc(C)c2)o1 (some centres not stated)	Lamin A splicing inconclusive, HTT aggregate inconclusive, HPGD inh 14µM
CCOC(=O)c1sc(-c2ccc(OC)cc2)cc1N	HPGD inh inconclusive, ALDH1A1 block inconclusive
Cc1nc(NC2=NCN(C3CCCCC3C)CN2)nc2ccccc12 (configuration not stated)	none
